From the supplement of paper PMC10849652
Targets with a hit are over-represented here; the source holds about 8,800 in all. About 0.5% of all pairs of compound and target were hits.

Assays:
Experiment in all cases: log2 fold change, soluble protein after heating vs DMSO (PISA); higher = thermal stabilisation; K562 lysate, 10 uM; active = over 0.2 and 3.5 SD of the protein, either way, in both replicates (recomputed)
lapatinib = compound: CS(=O)(=O)CCNCc1ccc(-c2ccc3ncnc(Nc4ccc(OCc5cccc(F)c5)c(Cl)c4)c3c2)o1 [lapatinib]
Outline: (§1)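 Values give the log-two fold change in thermal stability against solvent controls, from duplicates. Crude K562 extract at 1 mg/mL protein, made by dounce homogenisation in PBS pH 7.4 with 1 mM MgCl2, was treated with 10 μM compound for 30 min. After 3 min heating across 48°C-58°C, aliquots were pooled, adjusted to 0.5% NP-40 at 4°C and centrifuged at 21,000xg for 90 min. The supernatant was measured by TMTpro 16plex LC-MS/MS with channel sums equalised.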

pictilisib = compound: CS(=O)(=O)N1CCN(Cc2cc3nc(-c4cccc5[nH]ncc45)nc(N4CCOCC4)c3s2)CC1 [pictilisib]
Outline: as §1

crizotinib = compound: C[C@@H](Oc1cc(-c2cnn(C3CCNCC3)c2)cnc1N)c1c(Cl)ccc(F)c1Cl [crizotinib]
Outline: as §1

[1] = compound: C[C@H](C1=CC=C(C=C1)C(=O)NC2=C3C=CNC3=NC=C2)N
Outline: as §1

duvelisib = compound: C[C@H](Nc1ncnc2nc[nH]c12)c1cc2cccc(Cl)c2c(=O)n1-c1ccccc1 [duvelisib]
Outline: as §1

gandotinib = compound: Cc1cc(Nc2cc(CN3CCOCC3)c3nc(C)c(Cc4ccc(Cl)cc4F)n3n2)n[nH]1 [gandotinib]
Outline: as §1

doramapimod = compound: Cc1ccc(-n2nc(C(C)(C)C)cc2NC(=O)Nc2ccc(OCCN3CCOCC3)c3ccccc23)cc1 [doramapimod]
Outline: as §1

bafetinib = compound: Cc1ccc(NC(=O)c2ccc(CN3CC[C@H](N(C)C)C3)c(C(F)(F)F)c2)cc1Nc1nccc(-c2cncnc2)n1 [bafetinib]
Outline: as §1

[2] = compound: Cc1cccc(CC(=O)N2CCc3c2ccc(-c2cn(C)c4ncnc(N)c24)c3F)n1
Outline: as §1

nilotinib = compound: Cc1cn(-c2cc(NC(=O)c3ccc(C)c(Nc4nccc(-c5cccnc5)n4)c3)cc(C(F)(F)F)c2)cn1 [nilotinib]
Outline: as §1

[3] = compound: Cc1nc(Nc2n[nH]c3c2CN(C(=O)N[C@H](CN(C)C)c2ccccc2)C3(C)C)c2sccc2n1
Outline: as §1

dasatinib = compound: Cc1nc(Nc2ncc(C(=O)Nc3c(C)cccc3Cl)s2)cc(N2CCN(CCO)CC2)n1 [dasatinib]
Outline: as §1

[4] = compound: Cc1ncc(-c2ccnc(Nc3ccc(S(C)(=O)=O)cc3)n2)n1C(C)C
Outline: as §1

[5] = compound: Cn1cc(-c2ccc3c(c2)CCN3C(=O)Cc2cccc(C(F)(F)F)c2)c2c(N)ncnc21
Outline: as §1

quisinostat = compound: Cn1cc(CNCC2CCN(c3ncc(C(=O)NO)cn3)CC2)c2ccccc21 [quisinostat]
Outline: as §1

tipifarnib = compound: Cn1cncc1[C@@](N)(c1ccc(Cl)cc1)c1ccc2c(c1)c(-c1cccc(Cl)c1)cc(=O)n2C [tipifarnib]
Outline: as §1

[6] = compound: NC(=O)Nc1cc(-c2cccc(F)c2)sc1C(=O)N[C@H]1CCCNC1
Outline: as §1

[7] = compound: NC(=O)c1cnc(N[C@@H]2CCCC[C@@H]2N)nc1Nc1cccc(-n2nccn2)c1
Outline: as §1

[8] = compound: NC1(c2ccc(-c3nc4ccn5c(=O)[nH]nc5c4cc3-c3ccccc3)cc2)CCC1
Outline: as §1

tozasertib = compound: Cc1cc(Nc2cc(N3CCN(C)CC3)nc(Sc3ccc(NC(=O)C4CC4)cc3)n2)n[nH]1 [tozasertib]
Outline: as §1

Measured: log2 fold change

ABRACL (UniProt Q9P1F3)
UniProt Q9P1F3, sequence (Q9P1F3 whole entry, looked up): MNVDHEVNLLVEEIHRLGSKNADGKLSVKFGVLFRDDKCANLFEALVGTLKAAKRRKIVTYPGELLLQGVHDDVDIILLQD
inactive: lapatinib 0.154 | pictilisib -0.075 | crizotinib -0.105 | [1] -0.053 | duvelisib -0.239 | gandotinib -0.003 | doramapimod -0.014 | bafetinib 0.09 | [2] -0.047 | nilotinib 0.194 | [3] 0.006 | dasatinib -0.119 | [4] -0.042 | [5] -0.067 | quisinostat 0.053 | tipifarnib 0.023 | [6] -0.083 | [7] 0.037 | [8] -0.076

ALKBH1 (UniProt Q13686)
UniProt Q13686, sequence (Q13686 whole entry, looked up): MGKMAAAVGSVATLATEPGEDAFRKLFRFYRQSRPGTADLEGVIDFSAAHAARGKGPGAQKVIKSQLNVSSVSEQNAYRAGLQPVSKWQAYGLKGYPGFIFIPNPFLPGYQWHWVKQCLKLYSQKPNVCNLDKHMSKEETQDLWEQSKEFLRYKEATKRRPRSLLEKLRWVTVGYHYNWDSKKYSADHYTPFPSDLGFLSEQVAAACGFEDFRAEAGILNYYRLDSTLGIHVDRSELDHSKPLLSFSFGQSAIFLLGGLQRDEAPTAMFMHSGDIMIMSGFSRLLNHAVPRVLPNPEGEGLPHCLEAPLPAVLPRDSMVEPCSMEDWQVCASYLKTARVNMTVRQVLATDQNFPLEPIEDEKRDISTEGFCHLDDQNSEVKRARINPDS
inactive: [1] -0.016 | duvelisib 0.014 | gandotinib 0 | tozasertib 0.09 | [2] 0.048 | nilotinib -0.087 | [3] -0.026 | dasatinib -0.249 | [4] -0.052 | [5] 0.007 | tipifarnib 0.137 | [8] 0.116

AMDHD2 (UniProt Q9Y303)
UniProt Q9Y303, sequence (Q9Y303 whole entry, looked up): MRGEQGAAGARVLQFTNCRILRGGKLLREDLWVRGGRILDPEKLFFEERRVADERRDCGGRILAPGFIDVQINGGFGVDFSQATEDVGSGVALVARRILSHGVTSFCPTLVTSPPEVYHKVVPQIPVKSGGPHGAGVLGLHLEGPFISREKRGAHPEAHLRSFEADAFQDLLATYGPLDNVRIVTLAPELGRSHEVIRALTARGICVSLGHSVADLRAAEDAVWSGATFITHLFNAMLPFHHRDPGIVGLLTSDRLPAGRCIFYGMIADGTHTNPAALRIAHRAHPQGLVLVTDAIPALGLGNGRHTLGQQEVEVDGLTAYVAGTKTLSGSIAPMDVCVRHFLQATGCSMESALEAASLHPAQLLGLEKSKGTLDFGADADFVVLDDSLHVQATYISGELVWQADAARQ
inactive: crizotinib -0.056 | [1] 0.052 | gandotinib -0.015 | doramapimod 0.057 | [2] 0.065 | quisinostat -0.001 | [6] 0.048

ARHGEF2 (UniProt V9GYF0)
inactive: lapatinib -0.134 | duvelisib 0.11 | tozasertib 0.041 | nilotinib 0.029 | [3] -0.119 | dasatinib 0.02 | [4] -0.113 | [5] -0.139 | tipifarnib -0.23 | [7] 0.117

ACTG1 (UniProt K7EM38)
inactive: lapatinib -0.08 | tozasertib 0.207 | [7] 0.171

ANKRD10 (UniProt Q9NXR5)
UniProt Q9NXR5, sequence (Q9NXR5 whole entry, looked up): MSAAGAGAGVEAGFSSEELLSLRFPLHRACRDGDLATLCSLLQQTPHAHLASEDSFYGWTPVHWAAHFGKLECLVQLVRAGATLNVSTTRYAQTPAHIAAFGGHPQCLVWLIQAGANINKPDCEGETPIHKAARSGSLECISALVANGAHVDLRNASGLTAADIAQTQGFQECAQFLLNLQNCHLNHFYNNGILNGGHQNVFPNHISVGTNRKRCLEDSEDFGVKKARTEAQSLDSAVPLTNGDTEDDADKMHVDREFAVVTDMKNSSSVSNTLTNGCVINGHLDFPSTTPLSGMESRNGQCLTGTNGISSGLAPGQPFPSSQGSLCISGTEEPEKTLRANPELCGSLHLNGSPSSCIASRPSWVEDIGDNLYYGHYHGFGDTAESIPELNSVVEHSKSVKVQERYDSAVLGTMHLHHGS
inactive: lapatinib -0.074 | pictilisib 0.184 | crizotinib 0.017 | [1] -0.032 | duvelisib -0.052 | gandotinib -0.088 | doramapimod -0.079 | bafetinib -0.112 | [2] 0.007 | nilotinib -0.042 | [3] -0.021 | dasatinib -0.05 | [4] 0.021 | [5] 0.012 | quisinostat 0.001 | tipifarnib -0.028 | [6] 0.036 | [7] 0.168 | [8] -0.029

AGGF1 (UniProt Q8N302)
UniProt Q8N302, sequence (Q8N302 whole entry, looked up): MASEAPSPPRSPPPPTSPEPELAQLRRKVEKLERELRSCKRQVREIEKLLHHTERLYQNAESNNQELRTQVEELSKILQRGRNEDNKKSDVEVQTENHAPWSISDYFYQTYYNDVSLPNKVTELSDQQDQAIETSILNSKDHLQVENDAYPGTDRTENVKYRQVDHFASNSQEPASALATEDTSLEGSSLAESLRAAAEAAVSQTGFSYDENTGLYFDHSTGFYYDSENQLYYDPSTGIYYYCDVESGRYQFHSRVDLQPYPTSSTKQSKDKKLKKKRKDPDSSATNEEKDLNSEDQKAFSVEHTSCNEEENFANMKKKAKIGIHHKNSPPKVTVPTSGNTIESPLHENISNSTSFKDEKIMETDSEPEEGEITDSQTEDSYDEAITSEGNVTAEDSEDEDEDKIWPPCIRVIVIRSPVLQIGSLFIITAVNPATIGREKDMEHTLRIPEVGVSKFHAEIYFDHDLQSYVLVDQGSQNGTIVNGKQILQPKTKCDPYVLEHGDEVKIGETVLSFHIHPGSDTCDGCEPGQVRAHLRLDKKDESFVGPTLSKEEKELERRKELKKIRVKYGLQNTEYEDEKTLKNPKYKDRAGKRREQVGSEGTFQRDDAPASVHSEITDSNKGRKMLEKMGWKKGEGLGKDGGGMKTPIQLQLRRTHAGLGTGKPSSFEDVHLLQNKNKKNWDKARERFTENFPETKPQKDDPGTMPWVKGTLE
inactive: lapatinib -0.046 | pictilisib -0.133 | crizotinib -0.028 | [1] -0.193 | gandotinib 0.139 | tozasertib 0.04 | doramapimod -0.011 | bafetinib 0.047 | [2] 0.268 | nilotinib 0.02 | [3] 0.055 | [4] 0.087 | quisinostat -0.041 | tipifarnib -0.06 | [6] -0.007 | [7] 0.075 | [8] 0.024

ACYP2 (UniProt P14621)
UniProt P14621, sequence (P14621 whole entry, looked up): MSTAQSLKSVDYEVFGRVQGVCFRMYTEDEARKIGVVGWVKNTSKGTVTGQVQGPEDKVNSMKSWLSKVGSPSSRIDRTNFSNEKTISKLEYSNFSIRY
inactive: lapatinib -0.049 | pictilisib -0.065 | crizotinib 0.082 | [1] 0.217 | gandotinib -0.076 | doramapimod -0.024 | bafetinib -0.002 | [2] -0.105 | nilotinib -0.008 | [3] -0.079 | [4] 0.097 | quisinostat -0.047 | tipifarnib 0.009 | [6] -0.009 | [7] -0.026 | [8] 0.019
